# Experimental data from PubChem BioAssay AID1259343 (VanderVen Lab, College of Veterinary Medicine, Cornell …, 2017).
# The campaign covered roughly 6,200 compounds. About 2,900 (47%) were called active. So high a share suggests a set chosen from earlier hits. Some of the results follow. Values without a mark were called inactive. No stated cut-off is given here; in the data, active means inhibition above about 50%; inactive means the rest.
# Test: Mycobacterium tuberculosis growth inhibition, primary screen (AID 1259343)
# Conditions: inhibition: at 10 µM, stronger effect = higher value; outcome: 10 uM
row,SMILES,inhibition
1,COc1cc(C2=NC(=CC3=Cc4ccccc4OC3)C(=O)O2)cc(OC)c1OC,inactive
2,c1csc(CCNc2ncnc3sc4c(c23)CCC4)c1,-1.33%
3,Cc1cc(NC(=O)CON=C2CCN(C(=O)C3CC3)CC2)ccc1Br,92.3% (active)
4,O=C(Nc1nnc(C2CC(=O)N(c3ccccc3)C2)o1)C1=COCCO1 (centres undefined),93.6% (active)
5,NC(N)=NCCCCN=C(N)N,0.43%
6,Cn1cnnc1SCC(=O)Nc1ccc2oc3ccccc3c2c1,76.7% (active)
7,CC(C)c1ccc(C2NC(=O)C(O)=C2C(=O)c2cccs2)cc1 (centres undefined),29%
8,O=S(=O)(NC1CCc2cc(F)ccc21)c1ccc2c(c1)CCC2 (centres undefined),10.6%
9,CC1CCc2sc(-c3nnc(SCc4nc(-c5cccs5)no4)o3)cc2C1 (centres undefined),5.99%
10,O=C(CS(=O)CCOc1cccc(Br)c1)NCC1CCCCC1 (centres undefined),12.5%
11,Cc1cccc(N2CCN(C(=O)c3cc(COc4ccc(F)c(F)c4)on3)CC2)n1,52.2% (active)
12,O=C(/C=C/c1ccc(O)cc1)c1ccccc1O,47.6%
13,Cc1ccc(OCc2cc(C(=O)N(C)Cc3csc(-c4ccccc4)n3)no2)cn1,73% (active)
14,CC(C)CCNc1nc(C(=O)OC(C)C(N)=O)cs1 (centres undefined),20.4%
15,Cc1cccc(-c2ccc(NC(=O)C3CCN(Cc4cnc(N(C)C)s4)CC3)cc2)c1,88.2% (active)
16,C=CCn1nnc(NC(=O)c2ccc(OCC(C)C)cc2)n1,30.5%
17,Cc1cc(NC(=O)c2cccn(Cc3ccc(Cl)cc3)c2=O)c2ccccc2n1,20.7%
18,CCCCCCCCCCCCCCCCCCN(C)C,98.2% (active)
19,CCC(=O)OC(C#N)C1=C(Cl)C(=O)c2ccccc2C1=O (centres undefined),103% (active)
20,O=C(NCC1CCCCN1)c1cc(OCC(F)(F)F)ccc1OCC(F)(F)F (centres undefined),84.3% (active)
21,COc1ccc(C(C)NCC(O)COc2ccc(Cl)cc2Cl)cc1F (centres undefined),41.6%
22,CCCCNC(=S)N1CC2(C)CC1CC(C)(C)C2 (centres undefined),90.3% (active)
23,Cc1cc(=O)[nH]c(SCc2cc(-c3ccco3)on2)c1C#N,20.5%
24,Cc1[nH]n2c(=O)cc(C(C)C)nc2c1-c1ccccc1,100% (active)
25,COCc1nc(N2CCNCC2)c2c3c(sc2n1)CCCC3,94.1% (active)
26,Cc1ccc(Cn2nc(-c3ccccc3)ccc2=O)cc1,70.6% (active)

row,SMILES,inhibition
1,Cc1cc(F)ccc1S(=O)(=O)Nc1cc(-c2ccccc2)on1,69.6% (active)
2,O=c1c(Cl)c(Cl)cnn1-c1ccc(N2CCOC(c3ccccc3)C2)c(Cl)c1 (centres undefined),16.1%
3,NC(=S)c1cccc(Br)c1,22.8%
4,O=c1[nH]c2ccccc2c(O)c1Sc1ccccc1,82.5% (active)
5,O=C(NNc1cccc(Cl)c1)[C@@H]1CCCN1c1nccc(Nc2ccccc2)n1,91.9% (active)
6,CCn1cnnc1CN(C)c1ccc(-c2nc(-c3ccccc3F)no2)cn1,7.76%
7,C(=NNc1ccc2ccccc2n1)c1ccccn1,-19.7%
8,O=C(c1ccc(-c2ccccc2)cc1)C1CCCN(Cc2ccncc2)C1 (centres undefined),inactive
9,CCOc1ccccc1OCCOc1ccccc1,27.6%
10,CCCCCNC(=O)c1sc2[nH]c(=S)[nH]c(=O)c2c1C,36.1%
11,CC(C)(C)c1cc2nc(C(=O)O)cc(-c3cccc(F)c3)n2n1,64.4% (active)
12,Cc1ccc(SCC(=O)NC23CC4CC(CC(C4)C2)C3)cc1C,-43.9%
13,c1cnc(Sc2ccc3ccccc3c2)nc1,32.8%
14,COc1ccccc1C1(O)CCN(CCCn2c3ccccc3c3ccccc32)CC1,51.9% (active)
15,Clc1cc(CSc2nnnn2C2CCCC2)cc2c1OCCO2,-23.6%
16,C(=NOCc1ccc(CON=Cc2ccccc2)cc1)c1ccccc1,16.2%
17,CCCCSC1=C(C#N)C(=O)NC(C)S1 (centres undefined),27.6%
18,COc1ccc(CC(=O)N2CCC(c3nc(-c4ccc(C(F)(F)F)cc4)no3)CC2)cc1,76.9% (active)
19,COc1cc(N(C)CCC(O)c2ccccc2)ncn1 (centres undefined),-15.6%
20,COc1ccc(OC)c(Nc2nc(Cl)nc(Nc3cc(OC)ccc3OC)n2)c1,1.76%
21,COc1cccc(-c2ccccc2NC(=O)C2CCN(CCC(C)c3ccc(C)o3)CC2)c1 (centres undefined),80.1% (active)
22,Cn1nc2c(c1NC(=O)c1ccc(Cc3ccccc3)cc1)CCC2,83.6% (active)
23,COc1cccc2c1CCCC2CCCN1CCN(C2CCCCC2)CC1 (centres undefined),98.3% (active)
24,COc1ccc(-c2csc(C(C#N)C(=O)CC3C=CCC3)n2)cc1 (centres undefined),79.7% (active)
25,O=c1nc(SC/C=C/c2ccccc2)nc2ccccn12,-19.1%
26,O=C1N(c2ccc3c(c2)OCO3)C(c2ccc(Cl)cc2)C1(F)F (centres undefined),89.3% (active)

row,SMILES,inhibition
1,COc1ccc(-n2nnnc2SCCOc2ccc(Br)cc2)cc1,inactive
2,O=C(Nc1nc2c(s1)CCN(Cc1ccccc1)C2)c1cccc(F)c1,21.5%
3,O=C(Nc1ccc(Oc2cccnc2)cc1)C1CCN(Cc2nccs2)CC1,88.5% (active)
4,CC(=O)NC(c1ccccc1)(c1ccccc1)C(F)(F)F,7.55%
5,CCN(CC(=O)Nc1ccc(C#N)cc1)C1CCCCC1,-29.6%
6,Cc1nc(-n2nc(-c3cccs3)cc2NC(=O)c2ccc(F)cc2)[nH]c(=O)c1C,99.3% (active)
7,Cc1cnc(C)c(Nc2nc(C(N)Cc3ccc(C(F)(F)F)cc3)cs2)n1 (centres undefined),81.1% (active)
8,CCOc1ccc(/C=N\Nc2nc(-c3ccc(OC)c(OC)c3)cs2)cc1,79.8% (active)
9,Cc1cccc(NC(=O)/C=C/C2=C(Cl)c3ccccc3S2(=O)=O)c1C,102% (active)
10,c1csc(-c2nnc(SCc3ccc4c(c3)OCO4)n2C2CC2)c1,-34.7%
11,O=S(=O)(Nc1nc2ccccc2nc1Nc1ccccc1)c1ccc(Br)s1,80.6% (active)
12,O=C(NCC1CCCO1)C12CC3CC(CC(C3)C1)C2 (centres undefined),81.2% (active)
13,CC(C)c1nnc(SCc2cccnc2)c2c1cnn2-c1ccc(F)cc1,48%
14,COc1nc(C)ccc1CNC(=O)C(=O)Nc1cccc(F)c1F,8.51%
15,CCCCc1ccc(N=Cc2nc(/C=C/c3cccc([N+](=O)[O-])c3)oc2O)cc1,84.9% (active)
16,Clc1ccc(-n2cccc2CN2CCc3c([nH]c4ccccc34)C2c2ccccn2)nc1 (centres undefined),37.9%
17,CCc1ccc(NC(=O)C(C)n2cc(C(F)(F)F)ccc2=O)cc1 (centres undefined),49.6%
18,O=S1(=O)N(CCN2CC=C(c3c[nH]c4cc(F)ccc34)CC2)c2cccc3c2N1CCC3,12.6%
19,Cc1ccc(CN(C)CC(=O)Nc2cc(Cl)ccc2C#N)cc1,-19.5%
20,O=C(Nc1ccc(Oc2ccccc2F)cc1)C1CCN(C(=O)C#Cc2ccccc2)CC1,89.6% (active)
21,Cc1cc(NC(=O)c2cc3ccccc3o2)n(-c2nc(C)c(C)c(=O)[nH]2)n1,-29.9%
22,CN(Cc1ccoc1)C(=O)c1cn(CC2CCCCC2)nn1,26.8%
23,CC1=C(C)C(=O)C(CCCCC#CCCCC#CCO)=C(C)C1=O,84.5% (active)
24,COc1ccc(NC(=O)CSc2nc(CC(=O)NCCC3=CCCCC3)cs2)cc1,86.3% (active)
25,COc1ccccc1Nc1ncc([N+](=O)[O-])cc1[N+](=O)[O-],101% (active)
26,Cc1cc(C)c(CN2CCC(CO)(CCOc3ccccc3)CC2)cc1C,17.3%

row,SMILES,inhibition
1,CN1C(=O)C(=Cc2cccc(OCc3ccccc3Cl)c2)C(=O)N(C)C1=O,14.1%
2,Cc1ccsc1C=NNc1ncnc2sc(C)c(C)c12,66.9% (active)
3,CC(C)(C)c1ncc(CNc2ccc(OCC(F)(F)F)nc2)s1,76.1% (active)
4,CCCc1cc(=O)[nH]c(-n2nc(C)cc2NC(=O)c2ccc(C)cc2)n1,101% (active)
5,O=C(CCc1nnc(CCc2c[nH]c3ccccc23)o1)N1CCC(c2ccccc2Cl)C1 (centres undefined),33.4%
6,CNC(=O)COc1ccc(-c2c(C)cccc2C)cc1,26.1%
7,Clc1cc(CNCC2COc3ccccc3O2)cc2c1OCCO2 (centres undefined),11.4%
8,Cc1cc(NC(=O)c2cccs2)n(-c2nc(C)c(C)c(=O)[nH]2)n1,98.8% (active)
9,COc1ccc(CC(=O)Nc2cc(C)nn2-c2nc(C)cc(=O)[nH]2)cc1,101% (active)
10,NC(=O)c1ccc(OCc2cc(Cl)c3c(c2)OCO3)cc1,35.7%
11,S=C(NCCc1ccccc1)NC1CCSc2ccccc21 (centres undefined),31.4%
12,O=[N+]([O-])c1ccc(C=NNc2ccc(Cl)c(Cl)c2)o1,93.2% (active)
13,Cc1cccc(-n2cc(CN3CCN(C(=O)c4ccco4)CC3)c(-c3cccc(F)c3)n2)c1,24.8%
14,Cc1ccc(C(=O)Nc2ccccc2SCC(F)(F)F)cc1,45.2%
15,NC(=O)CSc1nccc2c(OCc3ccc(F)cc3)cccc12,77.4% (active)
16,COc1ccc2c(c1)CCCN2Cc1ccc(C(N)=O)cc1,20.6%
17,O=C(NC1CCCCC1)c1cnccn1,47.9%
18,Cc1nn(-c2ccc(C(F)(F)F)cc2)c(C)c1[C@@H]1C=C[C@@H](NCc2ccc(N(C)C)cc2)C1,78.3% (active)
19,O=C(Cc1ccc(Cl)cc1)NCCSc1ncc(-c2ccccc2)[nH]1,60.9% (active)
20,CCOc1ccc(NC(=O)c2ccc(Br)s2)cc1,8.86%
21,O=C(O)c1ccc(CN2CCc3cc(-n4cccn4)cnc32)cc1,26.6%
22,CN1C(=CC=NN=c2sc3ccccc3n2C)C(C)(C)c2ccccc21,4.19%
23,CC(=O)Nc1ccc(-c2csc(NC(=O)C3Cc4ccccc4O3)n2)c(F)c1 (centres undefined),16.7%
24,Cc1oc(-c2ccc3ccccc3c2)nc1CN1CCN(C(=O)c2ccco2)CC1,78.8% (active)
25,Cc1sc2nc(CSC3=NCCS3)[nH]c(=O)c2c1C,49%
26,CCc1ccc(C2=CC(c3ccc(Br)cc3)n3nnnc3N2)cc1 (centres undefined),76.2% (active)
